In general, inhibition refers to the drop in the measured response relative to a control, in per cent.

Results on 16 compounds are retold here after ChEMBL document CHEMBL1961873, “Compounds: GSK PKIS; Assays: Nanosyn kinase panel” (2012).

The target of assay [1] is Sphingosine kinase 1 (Homo sapiens) (UniProt Q9NYA1). Conditions: at 1 µM.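 Note: mean SPHK1 inhibition value reported from the GSK PKIS kinase panel screen.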
In assay [2] the target is T1, Sphingosine kinase 2 (Homo sapiens) (UniProt Q9NRA0).
T1 sequence (whole entry): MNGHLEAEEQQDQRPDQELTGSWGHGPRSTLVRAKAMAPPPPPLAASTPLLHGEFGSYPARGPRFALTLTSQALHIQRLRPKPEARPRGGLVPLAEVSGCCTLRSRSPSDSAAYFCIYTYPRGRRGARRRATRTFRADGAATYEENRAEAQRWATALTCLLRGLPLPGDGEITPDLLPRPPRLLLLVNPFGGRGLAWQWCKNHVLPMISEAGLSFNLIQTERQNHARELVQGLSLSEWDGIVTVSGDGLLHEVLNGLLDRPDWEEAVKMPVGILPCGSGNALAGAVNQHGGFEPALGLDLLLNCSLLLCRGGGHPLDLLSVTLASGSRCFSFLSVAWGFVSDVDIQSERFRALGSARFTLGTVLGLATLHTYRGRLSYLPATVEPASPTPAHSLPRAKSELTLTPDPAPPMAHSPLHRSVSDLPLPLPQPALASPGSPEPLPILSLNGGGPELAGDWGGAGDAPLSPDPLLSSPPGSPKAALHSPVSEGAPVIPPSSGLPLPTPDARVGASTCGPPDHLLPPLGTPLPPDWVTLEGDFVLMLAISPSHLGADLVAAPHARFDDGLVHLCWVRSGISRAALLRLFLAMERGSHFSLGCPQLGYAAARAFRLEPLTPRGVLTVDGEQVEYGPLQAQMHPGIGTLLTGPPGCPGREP
Conditions: at 0.1 µM.

Assay [3] deals with T1, Sphingosine kinase 2 (Homo sapiens). Conditions: at 1 µM.
For assay [4], the target named is Casein kinase II subunit alpha (Homo sapiens) (UniProt P68400). The settings on record: at 0.1 µM.
The target is the same in assay [5]. Conditions: at 1 µM.
Assay [6] concerns the target T2, Inhibitor of nuclear factor kappa-B kinase subunit alpha (Homo sapiens) (UniProt O15111).
T2 sequence (whole entry): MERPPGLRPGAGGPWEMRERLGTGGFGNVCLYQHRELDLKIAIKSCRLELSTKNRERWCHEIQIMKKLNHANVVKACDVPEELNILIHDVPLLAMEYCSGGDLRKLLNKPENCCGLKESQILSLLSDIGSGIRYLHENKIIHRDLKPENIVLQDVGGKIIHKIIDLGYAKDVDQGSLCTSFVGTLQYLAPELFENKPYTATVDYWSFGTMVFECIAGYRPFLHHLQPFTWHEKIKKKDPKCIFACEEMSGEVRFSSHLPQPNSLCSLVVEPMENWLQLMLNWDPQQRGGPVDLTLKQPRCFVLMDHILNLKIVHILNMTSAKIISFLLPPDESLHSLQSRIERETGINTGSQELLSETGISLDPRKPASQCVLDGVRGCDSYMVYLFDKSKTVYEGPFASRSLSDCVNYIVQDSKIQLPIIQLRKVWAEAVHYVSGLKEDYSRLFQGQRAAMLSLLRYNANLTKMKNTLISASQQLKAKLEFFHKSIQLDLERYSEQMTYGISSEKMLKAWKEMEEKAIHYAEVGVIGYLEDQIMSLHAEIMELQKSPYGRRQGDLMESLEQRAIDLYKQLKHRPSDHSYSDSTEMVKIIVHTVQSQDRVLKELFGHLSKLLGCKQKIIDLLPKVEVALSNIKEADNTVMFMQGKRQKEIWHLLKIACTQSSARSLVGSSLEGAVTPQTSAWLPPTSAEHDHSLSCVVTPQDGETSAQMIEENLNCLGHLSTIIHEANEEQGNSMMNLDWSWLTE
The settings on record: at 0.1 µM.

Assay [7] deals with T2, Inhibitor of nuclear factor kappa-B kinase subunit alpha (Homo sapiens). Conditions: at 1 µM.
Assay [8] addresses T3, Inhibitor of nuclear factor kappa-B kinase subunit beta (Homo sapiens) (UniProt O14920).
T3 sequence (whole entry): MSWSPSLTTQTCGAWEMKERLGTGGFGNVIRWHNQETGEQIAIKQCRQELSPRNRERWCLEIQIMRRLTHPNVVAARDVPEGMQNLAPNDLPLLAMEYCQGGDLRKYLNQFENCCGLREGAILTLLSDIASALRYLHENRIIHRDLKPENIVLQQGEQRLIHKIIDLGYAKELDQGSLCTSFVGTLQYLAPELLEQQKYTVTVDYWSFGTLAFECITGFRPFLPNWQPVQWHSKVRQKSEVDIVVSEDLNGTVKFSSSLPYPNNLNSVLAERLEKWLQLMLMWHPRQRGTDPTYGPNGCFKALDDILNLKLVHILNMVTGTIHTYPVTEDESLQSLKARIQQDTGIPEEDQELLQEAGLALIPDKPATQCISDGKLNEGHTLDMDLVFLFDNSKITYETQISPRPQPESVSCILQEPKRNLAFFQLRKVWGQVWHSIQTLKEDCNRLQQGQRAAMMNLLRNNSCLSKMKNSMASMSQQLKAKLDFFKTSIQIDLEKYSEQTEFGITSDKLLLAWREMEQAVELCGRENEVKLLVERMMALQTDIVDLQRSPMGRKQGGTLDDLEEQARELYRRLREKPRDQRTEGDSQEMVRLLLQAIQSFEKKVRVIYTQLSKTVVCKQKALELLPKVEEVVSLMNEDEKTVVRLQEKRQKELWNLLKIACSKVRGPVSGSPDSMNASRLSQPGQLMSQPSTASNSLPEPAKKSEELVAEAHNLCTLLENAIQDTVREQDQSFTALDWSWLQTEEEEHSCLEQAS
The settings on record: at 0.1 µM.

Assay [9] has as its target T3, Inhibitor of nuclear factor kappa-B kinase subunit beta (Homo sapiens). Conditions: at 1 µM.
The target in assay [10] is T4, Inhibitor of nuclear factor kappa-B kinase subunit epsilon (Homo sapiens) (UniProt Q14164).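 Note: mean inhibition of IKKε reported, from the GSK PKIS dataset.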
T4 sequence (whole entry): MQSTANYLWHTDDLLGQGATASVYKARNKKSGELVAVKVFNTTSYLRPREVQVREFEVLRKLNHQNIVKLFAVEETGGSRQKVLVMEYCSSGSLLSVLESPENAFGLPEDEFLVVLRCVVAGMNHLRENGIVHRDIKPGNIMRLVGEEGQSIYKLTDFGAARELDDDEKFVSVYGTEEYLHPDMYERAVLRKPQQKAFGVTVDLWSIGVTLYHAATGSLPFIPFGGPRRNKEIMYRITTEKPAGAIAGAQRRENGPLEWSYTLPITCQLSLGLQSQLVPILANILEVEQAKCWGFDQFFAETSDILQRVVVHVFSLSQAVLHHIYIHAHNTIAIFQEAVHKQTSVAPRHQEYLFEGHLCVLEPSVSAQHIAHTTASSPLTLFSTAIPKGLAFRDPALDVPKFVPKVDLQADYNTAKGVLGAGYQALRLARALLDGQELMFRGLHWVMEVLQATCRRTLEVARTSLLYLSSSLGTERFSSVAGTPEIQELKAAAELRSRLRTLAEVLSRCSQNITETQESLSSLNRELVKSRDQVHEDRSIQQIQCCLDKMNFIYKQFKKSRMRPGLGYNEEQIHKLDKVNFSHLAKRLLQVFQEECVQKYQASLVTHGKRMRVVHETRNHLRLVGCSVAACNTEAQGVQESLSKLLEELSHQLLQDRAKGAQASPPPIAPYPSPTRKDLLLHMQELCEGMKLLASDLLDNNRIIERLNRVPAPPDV
The settings on record: at 0.1 µM.

Sequence of Sphingosine kinase 1 (Homo sapiens) (Q9NYA1 whole entry): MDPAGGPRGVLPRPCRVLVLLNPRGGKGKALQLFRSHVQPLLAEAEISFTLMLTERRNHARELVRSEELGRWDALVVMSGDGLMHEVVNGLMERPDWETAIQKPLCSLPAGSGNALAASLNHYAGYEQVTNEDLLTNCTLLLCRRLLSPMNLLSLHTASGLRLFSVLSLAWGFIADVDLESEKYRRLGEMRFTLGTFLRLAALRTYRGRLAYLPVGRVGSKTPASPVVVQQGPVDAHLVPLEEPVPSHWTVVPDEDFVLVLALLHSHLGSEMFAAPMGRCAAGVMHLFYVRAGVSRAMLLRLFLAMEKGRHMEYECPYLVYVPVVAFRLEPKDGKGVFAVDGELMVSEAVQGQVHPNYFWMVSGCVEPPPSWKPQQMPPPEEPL
Sequence of Casein kinase II subunit alpha (Homo sapiens) (P68400 whole entry, looked up): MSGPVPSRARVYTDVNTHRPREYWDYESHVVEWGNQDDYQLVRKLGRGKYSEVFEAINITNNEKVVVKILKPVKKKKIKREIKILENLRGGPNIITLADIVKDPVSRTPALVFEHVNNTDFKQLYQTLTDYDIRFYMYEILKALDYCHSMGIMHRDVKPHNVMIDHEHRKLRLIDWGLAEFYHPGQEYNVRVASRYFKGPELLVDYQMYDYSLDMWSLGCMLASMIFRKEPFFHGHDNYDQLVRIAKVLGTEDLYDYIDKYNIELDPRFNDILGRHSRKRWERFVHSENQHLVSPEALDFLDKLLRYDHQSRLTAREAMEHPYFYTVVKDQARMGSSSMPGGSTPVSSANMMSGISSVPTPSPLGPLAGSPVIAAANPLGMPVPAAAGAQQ

On to `Fc1ccc(-c2nn3ccccc3c2-c2ccncc2)cc1`, for which the inhibition in assay [1] was -4.19%; in [2], 0.23%; in [3], -0.19%; in assay [4] it was -0.45%; in [5], 0.13%; in assay [6] it was 2.86%. Also, the inhibition is -1.37% in assay [7], 0.51% in assay [8], 0.63% in [9] and 2.31% in [10].
Take `NS(=O)(=O)c1ccc(N/N=C2\C(=O)Nc3ccc4ncccc4c32)cc1`: the inhibition in [1] is -1.18%; in [2], 0.16%; in assay [3], 7.47%; in assay [4], 5.01%; in [5], 32.2%; in assay [6], 9.67%. Further, the inhibition in [7] was 20%; in [8], 4.79%; in assay [9] it was 26%; in assay [10], 8.67%.
With `O=S(=O)(CCNCc1ccc(-c2ccc3ncnc(Nc4ccc(OCc5cccc(F)c5)c(Cl)c4)c3c2)o1)c1ccccc1`, the inhibition in [1] was -5.05%; in [2], -0.55%; in [3], 0.69%; in [4] it was 10.6%; in assay [5], 5.49%; in assay [6], 2.96%. The inhibition in [7] is -0.88%; in [8] it was 6.77%; in assay [9], 7.07%; in assay [10] it was 12%.
In the case of `COc1cc2ncn(-c3cc(OCc4ccccc4C(F)(F)F)c(C(=O)N(C)C)s3)c2cc1OC`, the inhibition was -3.72% in [1]; 0.13% in assay [2]; -2.18% in assay [3]; -0.24% in assay [4]; 2.74% in [5]; 5.36% in assay [6]. In addition, the inhibition in [7] was 2.95%; in assay [8] it was -0.51%; in assay [9] it was 0.42%; in assay [10], 0.86%.
Turning to `CNC(=O)c1cccc(C#Cc2cncnc2Nc2ccc(OCc3cccc(F)c3)c(Cl)c2)c1`, the inhibition in [1] was 2.62%; in [2] it was 0.55%; in assay [3], -7.19%; in assay [4], 2.99%; in assay [5], 10.1%; in [6] it was -3.42%. Also, the inhibition in assay [7] is -9.45%; in [8], 0.53%; in assay [9] it was -0.35%; in [10], 4.53%.
For the compound `Fc1ccc(-c2cc(-c3c[nH]nc3-c3ccccn3)ccn2)cc1`, the inhibition in assay [1] was -2.44%; in [2] it was -0.74%; in assay [3], -0.12%; in assay [4] it was 3.83%; in assay [5] it was 11.9%; in [6], 5.34%. The inhibition in assay [7] was 3.99%; in assay [8], 5.76%; in assay [9], 9.85%; in [10] it was 8.65%.
For the compound `CCN1CCC(CC(=O)Nc2n[nH]c3nnc(-c4cccc(F)c4F)cc23)CC1`, the inhibition in assay [1] was 1.84%; in assay [2], -1.05%; in assay [3] it was 0%; in assay [4], 5.23%; in assay [5], 2.82%; in assay [6], 4.71%. The inhibition in [7] turned out to be 0.12%; in assay [8] it was 5.28%; in assay [9], 3.6%; in [10], 4.71%.
For the compound `O=C(O[C@H]1CN[C@H](C#Cc2cc3ncnc(Nc4ccc(Cc5ccccc5)cc4)c3s2)C1)N1CCOCC1`, the inhibition is -1.06% in assay [1]; -1.12% in assay [2]; -1.6% in assay [3]; 6.95% in assay [4]; 1.52% in [5]; 6.44% in assay [6]. The inhibition in assay [7] worked out at 1.74%; in assay [8] it was 4%; in assay [9], 0.81%; in [10], 3.09%.
Take `CCN(CC)S(=O)(=O)c1ccc(OC)c(Nc2ncc(-c3ccccc3)o2)c1`: the inhibition in assay [1] is -3.4%; in [2], -1.48%; in [3] it was 0.49%; in assay [4], 2.99%; in assay [5], 15.1%; in [6] it was 3.54%. The inhibition in assay [7] was -6.23%; in assay [8], 0.24%; in assay [9], -0.16%; in assay [10] it was 2.98%.
`Clc1ccc(-c2nn3ncccc3c2-c2ccnc(Nc3ccccc3)n2)cc1`: the inhibition in [1] is -1.12%; in [2], -0.19%; in assay [3], 0.98%; in [4], 1.72%; in [5] it was 1.08%; in assay [6], -0.83%. In addition, the inhibition in assay [7] was 0.14%; in [8], -3.05%; in assay [9], -3.62%; in assay [10], 1.23%.
On to `COc1ccc(-c2cc3c(N)ncnc3o2)cc1`, for which the inhibition in assay [1] was 0.27%; in [2], 0.92%; in assay [3], -0.08%; in assay [4], 4.9%; in [5], 14.2%; in assay [6], -1.6%. The inhibition in assay [7] was -3.79%; in [8], -0.63%; in assay [9], 6.4%; in [10] it was -2.31%.
In the case of `N#Cc1c(NC(=O)c2ccc(F)cc2)sc2c1CCCC2`, the inhibition was -1.09% in [1]; 0.33% in assay [2]; 0% in assay [3]; 0.61% in assay [4]; 1.89% in [5]; 5.73% in [6]. Also, the inhibition amounted to 4.51% in assay [7], 1.94% in assay [8], 4.15% in [9] and 2.43% in assay [10].
Take `CS(=O)(=O)CCNCc1coc(-c2ccc3ncnc(Nc4ccc(OCc5ccccc5)cc4)c3c2)c1`: the inhibition is -1.49% in assay [1]; 0% in assay [2]; -0.98% in [3]; 1.05% in assay [4]; 6.53% in assay [5]; 4.1% in assay [6]. Moreover, the inhibition came to 2.85% in assay [7], 3.35% in assay [8], 5.11% in [9] and 4.2% in assay [10].
Regarding `COc1cc(Nc2nccc(Nc3ccc4c(C)n[nH]c4c3)n2)cc(OC)c1OC`, the inhibition in assay [1] was 1.98%; in [2] it was -1.28%; in [3] it was 0.88%; in [4], 0.37%; in [5], 0.29%; in assay [6] it was 2.2%. The inhibition is -0.92% in assay [7], 3.27% in assay [8], 17% in [9] and 0.88% in assay [10].
For the compound `Cc1ccc(O)cc1Nc1ccnc2cc(-c3ccccn3)ccc12`, the inhibition is 0.38% in assay [1]; 0.62% in [2]; -0.19% in assay [3]; 1.53% in assay [4]; -1.39% in assay [5]; 1.97% in [6]. In addition, the inhibition in assay [7] is -1.79%; in assay [8], 6.75%; in assay [9], 1.3%; in assay [10], 5.73%.
`CCn1cc(-c2ccnc3[nH]ccc23)c(-c2cccc(NC(=O)Nc3ccc(OCc4ccccc4)cc3)c2)n1`: the inhibition in assay [1] was -4.04%; in [2] it was -0.83%; in assay [3] it was -0.59%; in assay [4], 9.36%; in assay [5] it was -1.27%; in assay [6], 1.99%. Besides, the inhibition in assay [7] is -6.8%; in assay [8] it was 4.3%; in [9], 5.23%; in [10], -4.18%.
